Assay results published in PubChem BioAssay (NCI).
This is part of a sample that, as a whole, favours compounds with a hit. Of some 83,000 tested, about 20% had one in any assay.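 Method: cells in 96-well plates; compound added at one concentration; 48 h incubation; percent growth measured; values under 10 scored active.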 Activity calls are given as the source filed them.

System: UACC-257 melanoma
Test: NCI-60 one-dose screen, 48 h (100 = growth as untreated, 0 = no growth, -100 = all killed)
Conditions: 10 µM unless noted

Compound | growth
c1csc(-c2cnc3nonc3n2)c1 | 75.3% (inactive)
CC1(C)CC(=O)c2cc3c(N)c(C(=O)Nc4ccc(Cl)cc4)sc3nc2C1 | 91.4% (inactive)
CN1C(=O)C(C(=O)/C=C/c2ccccc2C(=O)O)C(=O)N(C)C1=O | 93.3% (inactive)
CC(NC(=O)c1ccccc1)C(=O)Nc1ccccc1 (centres undefined) | 103% (inactive)
CN1CCC2(CC1)N=C(SCC(=O)Nc1cnc3ccccc3c1)C(c1ccc(Br)cc1)=N2 | -61.2% (active)
CSc1nc(N)c2[nH]c(-c3cc4ccccc4[nH]c3=O)nc2n1 | 104% (inactive)
C=CC(=O)N1CN(C(=O)C=C)CN(C(=O)C=C)C1 | 48% (inactive)
CC(C)(C)[Si](C)(C)OC1[C@@H](O[Si](C)(C)C(C)(C)C)[C@@H](CNC(=O)NC(=O)NC(=O)CCl)O[C@H]1n1cnc2c(NC(=O)Nc3ccccc3)ncnc21 (some centres undefined) | 97.8% (inactive)
CCCCCCCC/C=C/CCCCCCCC1=NC(C)(C)CN1c1ccccc1 | 90.2% (inactive)
CCCCCCCCN(CCCCCCCC)C(=O)CCl | 112% (inactive)
COc1cc(OC)c(Cl)cc1N | 111% (inactive)
CNC(=O)c1c(NC(=O)c2ccc(C(C)C)cc2)sc2c1CCC(=O)C2 | 1.16% (active)
COc1nccc2c(Sc3ccccc3)nc(N)nc12 | 111% (inactive)
Nc1c(C(=O)Nc2ccccc2)sc2nc3c(cc12)C(=O)CCC3 | 52.8% (inactive)
CCC(=O)NC1=C(Cl)C(=O)C(NC(=O)CC)=C(Cl)C1=O | 107% (inactive)
CCCCCCCCCCCCC1CCC(=O)O1 (centres undefined) | 107% (inactive)
CCN1C(=O)N(CC)C2C1NC(=O)N2/N=C/C=C/c1ccccc1 (centres undefined) | 35.8% (inactive)
CN(C)CCCN1c2ccccc2CCc2ccccc21 | 103% (inactive)
CC(CN1CCN(CC(C)Nc2ccnc3cc(Cl)ccc23)CC1)Nc1ccnc2cc(Cl)ccc12 (centres undefined) | -61.4% (active)
S=C(S)Oc1cccc2cccnc12 | 108% (inactive)
CCn1c(Cc2ccccc2Nc2c(Cl)cccc2Cl)nnc1SCC(=O)Nc1cccc(OC)c1 | 97.6% (inactive)
CCc1onc(-c2ccc(OC)cc2)c1-c1ccccc1OCCN(CC)CC | 111% (inactive)
COc1ccc(-c2cc(-c3ccc(OC)cc3)c3sc(=O)[nH]c3n2)cc1 | 104% (inactive)
COc1ccc2nc3ccccc3c(NCc3ccc(C)cc3)c2c1 | -7.97% (active)
CS(=O)(=O)c1ccc(C(=O)Nc2ccc(Cl)c(-c3ccccn3)c2)c(Cl)c1 | 32.6% (inactive)

System: M14 melanoma
Test: as above
Conditions: 10 µM unless noted

Compound | growth
CC[C@H](C)[C@H](N)C(=O)O | 105% (inactive)
COc1ccc2c(c1)sc1nc(-c3ccccc3)c(-c3cccc4ccccc34)n12 | 21% (inactive)
Cc1ccc(C)c(NC(=O)c2sc3c(=O)[nH]cnc3c2C)c1 | 57.8% (inactive)
Cc1ccncc1NC=O | 96.4% (inactive)
COc1ccc(/C(C)=N/NC(=O)CSc2nc3ccccc3c(=O)n2CCc2ccc(S(N)(=O)=O)cc2)cc1 | 38.4% (inactive)
COC(=O)OC1C(O[C@H]2C[C@H]3[C@@H]4CC=C5C[C@@H](O)CC[C@]5(C)[C@H]4CC[C@]3(C)[C@H]2[C@H](C)C(=O)CCC(C)C)OCC(O)C1OC1OCC(O)C(O)C1OC(=O)c1ccc(OC)cc1 (some centres undefined) | -58.5% (active)
O=C1CCCN1C1CCN2CCCc3cccc1c32 (centres undefined) | 100% (inactive)
CC1OC(n2c3ccccc3c3c4c(c5c6ccccc6[nH]c5c32)C(=O)N(CCN[C@H]2CCC[C@@H]2N)C4=O)CC(O)C1O (some centres undefined) | 36.1% (inactive)
COc1ccc2[nH]cc(C3(c4c[nH]c5ccc(OC)cc45)C(=O)Nc4ccc(F)cc43)c2c1 | 86.7% (inactive)
c1cc2c(cc1-c1cnc3nonc3n1)OCO2 | 101% (inactive)
Nc1c(C(=O)Nc2cccc(Cl)c2)sc2nc3c(cc12)C(=O)CCC3 | 26.9% (inactive)
O=C(Nc1ccc(Br)cc1)c1ccc(Cl)c(Cl)c1 | 64.5% (inactive)
O=C(CSc1nc2c(n1Nc1ccccc1)-c1ccccc1SC2)Nc1nccs1 | 102% (inactive)
COc1ccc(-c2nc3c(c(-c4ccc(Cl)cc4)nn3-c3ccccc3)c(-c3ccc(O)cc3)c2C#N)cc1 | 45.9% (inactive)
c1csc(-c2cnc3nonc3n2)c1 | 89.4% (inactive)
CC1(C)CC(=O)c2cc3c(N)c(C(=O)Nc4ccc(Cl)cc4)sc3nc2C1 | 107% (inactive)
CN1C(=O)C(C(=O)/C=C/c2ccccc2C(=O)O)C(=O)N(C)C1=O | 99% (inactive)
CC(NC(=O)c1ccccc1)C(=O)Nc1ccccc1 (centres undefined) | 103% (inactive)
CN1CCC2(CC1)N=C(SCC(=O)Nc1cnc3ccccc3c1)C(c1ccc(Br)cc1)=N2 | -83.8% (active)
CSc1nc(N)c2[nH]c(-c3cc4ccccc4[nH]c3=O)nc2n1 | 77.4% (inactive)

Compound | growth
C=CC(=O)N1CN(C(=O)C=C)CN(C(=O)C=C)C1 | 87.1% (inactive)
CC(C)(C)[Si](C)(C)OC1[C@@H](O[Si](C)(C)C(C)(C)C)[C@@H](CNC(=O)NC(=O)NC(=O)CCl)O[C@H]1n1cnc2c(NC(=O)Nc3ccccc3)ncnc21 (some centres undefined) | 64.7% (inactive)
CCCCCCCC/C=C/CCCCCCCC1=NC(C)(C)CN1c1ccccc1 | 99.7% (inactive)
CCCCCCCCN(CCCCCCCC)C(=O)CCl | 104% (inactive)
COc1cc(OC)c(Cl)cc1N | 115% (inactive)
CNC(=O)c1c(NC(=O)c2ccc(C(C)C)cc2)sc2c1CCC(=O)C2 | -39.4% (active)
COc1nccc2c(Sc3ccccc3)nc(N)nc12 | 118% (inactive)
Nc1c(C(=O)Nc2ccccc2)sc2nc3c(cc12)C(=O)CCC3 | 1.11% (active)
CCC(=O)NC1=C(Cl)C(=O)C(NC(=O)CC)=C(Cl)C1=O | 93.7% (inactive)
CCCCCCCCCCCCC1CCC(=O)O1 (centres undefined) | 91.6% (inactive)
CCN1C(=O)N(CC)C2C1NC(=O)N2/N=C/C=C/c1ccccc1 (centres undefined) | 28.5% (inactive)
CN(C)CCCN1c2ccccc2CCc2ccccc21 | 128% (inactive)
CC(CN1CCN(CC(C)Nc2ccnc3cc(Cl)ccc23)CC1)Nc1ccnc2cc(Cl)ccc12 (centres undefined) | -88% (active)
S=C(S)Oc1cccc2cccnc12 | 105% (inactive)
CCn1c(Cc2ccccc2Nc2c(Cl)cccc2Cl)nnc1SCC(=O)Nc1cccc(OC)c1 | 76.4% (inactive)
CCc1onc(-c2ccc(OC)cc2)c1-c1ccccc1OCCN(CC)CC | 76.3% (inactive)
COc1ccc(-c2cc(-c3ccc(OC)cc3)c3sc(=O)[nH]c3n2)cc1 | 109% (inactive)
COc1ccc2nc3ccccc3c(NCc3ccc(C)cc3)c2c1 | 28.7% (inactive)
CS(=O)(=O)c1ccc(C(=O)Nc2ccc(Cl)c(-c3ccccn3)c2)c(Cl)c1 | 26.8% (inactive)
